# According to ChEMBL document CHEMBL4513216, “Probing the Open Global Health Chemical Diversity Library for Multistage-Active Starting Points for Next-Generation Antimalarials” (ACS Infect Dis, 2020):
# Among all 69,000 compounds or so, about 8,600 (12%) showed an effect of 50% or more. What follows is part of a selection rich in strong results, with near analogues and random picks from the rest.
# System: Plasmodium berghei
# Test: Screen against P. berghei liver stage (PbLuc), transformed with Luciferase, at 10uM
# Format: functional, HepG2
# Conditions: tested at 10 uM
row,Structure (SMILES),INHIBITION [%]
1,O=C(NCc1cccnc1N1CCCC(O)C1)c1ccc2[nH]nnc2c1 (centres undefined),18.6
2,Cc1cc(C2CCCN(C(=O)COc3cc(C)on3)C2)n[nH]1 (centres undefined),-23.8
3,COc1ccc(C2=CCN(C(=O)CN(C)Cc3ccco3)CC2)cc1,46.2
4,CC(NC(=O)Cc1cccs1)(C(N)=O)c1cccc(Cl)c1 (centres undefined),60
5,CN(C)C(=O)[C@H]1CC[C@@H]2[C@@H](CCN2C(=O)N(C)C)O1,14.2
6,COc1ccnc(N2CCC3(CCCN(CC4CC4)C3=O)C2)n1 (centres undefined),30.3
7,C1CCC(CO[C@@H]2CC[C@H]3[C@H]2OCCN3CC2CCOCC2)C1,65.6
8,Cc1nn(-c2ncnc3[nH]cnc23)c2c1C(CC(C)C)CC(=O)N2 (centres undefined),-4.35
9,c1ccc(CCN2CCCC2c2ccnc(Nc3ncccn3)n2)cc1 (centres undefined),11.8
10,CCC1CN(CC(=O)NCCN(CC)CC)c2ccccc2S1 (centres undefined),19.4
11,c1cc(CN2C[C@@H]3OCCN(CC4CC4)[C@@H]3C2)n[nH]1,59.3
12,O=C(Cn1cnc2sccc2c1=O)NCCCc1nnc2ccccn12,28.3
13,Cc1oc(C)c(C(=O)NCc2cccnc2N(C)C)c1C,50.4
14,COCC(=O)NCc1cc(=O)n2c(n1)CN(Cc1ccco1)CCC2,47.5
15,COc1cccc(OCC(=O)NCc2ccc3[nH]c(=O)[nH]c3c2)c1,12.6
16,CC(=O)NC(C)c1ccc(OCC2CC2)c(F)c1 (centres undefined),26.8
17,CCN1CCC2(CN(C(=O)N(C)C)CC23CCNCC3)C1=O (centres undefined),-3.58
18,Cc1nc(-c2cnn(C)c2)nc2c1CN(C(=O)c1ccc[nH]1)CC2,57.1
19,N#Cc1cccc(N2CCC(CO)(CCc3ccccc3)CC2)n1,51.7
20,C[C@@H]1CN(CC(C)(C)N2CCOCC2)CC[C@@]1(O)C1CCOCC1,27.7
21,CC(CS(C)(=O)=O)NC(=O)N1CC2(CCCC2)c2ccccc21 (centres undefined),-16.1
22,CN(Cc1cccc(C(N)=O)c1)c1ncc(C#N)cc1Cl,61.1

row,Structure (SMILES),INHIBITION [%]
1,Cc1ccc(CN2CCn3c(C(=O)N(C)C)cnc3C2)cc1,41.6
2,CN(C)C(=O)CN1C(=O)CO[C@@H]2CN(c3ccccn3)C[C@H]21,21.7
3,COCCCNC(=O)Cc1cc(-c2ccccc2)on1,-34.3
4,COc1cc(N2CCC3(CCN(C(=O)c4cccnc4)CC3)C2)ncn1,-3.77
5,CC(C)(C)c1c[nH]c([C@@H]2COCCN2C2CCC2)n1,23
6,COc1cccc(OCCc2cncc(C(N)=O)c2)c1,15.9
7,Cc1cnn(CC2CCCN2C(=O)c2ccc3[nH]c(=O)[nH]c3c2)c1 (centres undefined),17.5
8,CS(=O)(=O)NC[C@H]1Cn2c(-c3ccc(F)cc3)cnc2CO1,51.7
9,Cc1nc2c(c(NC(C)C)n1)CCN(C1CCOCC1)CC2,36.4
10,Cc1cc(CNc2cc(-c3ccoc3C)nn2CCO)c(C)o1,43.7
11,O=C(Cc1cccs1)NCc1ccnc(C2CCCOC2)n1 (centres undefined),53.8
12,CCn1ncc2c1C(COCC1CC1)CN(c1ccc(C)nn1)C2 (centres undefined),86.2
13,Cc1cc(C(=O)NCC(C)N2CCc3ccccc32)on1 (centres undefined),-25.9
14,Cn1cc(N2C(=O)CC[C@@H]3[C@H]2CCN3CCc2ccccc2)cn1,17.4
15,COCCN1CCCn2c(nc(CNC(=O)COC)cc2=O)C1,31.2
16,CCn1cncc1CN1CCN(CC2(c3ccc(C)cc3)CC2)CC1,-29.9
17,c1ccc(CCN2CCCC2c2ccnc(Nc3cnccn3)n2)cc1 (centres undefined),25.8
18,Cc1ccc(-c2nc(C(=O)N3CCOCC3)cs2)c(C)c1,-3.85
19,Clc1cc(CN2CCCC2Cn2cncn2)c2ncccc2c1 (centres undefined),22.9
20,O=C1CC(c2ccncc2)C2(CCN(Cc3ccc(F)cc3)CC2)N1 (centres undefined),1.71
21,COc1ccc(OC)c(C2CCN(C(=O)CCc3n[nH]c(N)n3)C2)c1 (centres undefined),-24
22,CC(c1ccncc1)N(C)C(=O)NCCOc1ccc(C#N)cc1 (centres undefined),34.7

row,Structure (SMILES),INHIBITION [%]
1,Cc1cnc(NC(=O)c2csc(NCC(C)C)n2)s1,83.8
2,O=C(c1cnc(O)cn1)N1CCCC1c1nc2cc(F)ccc2[nH]1 (centres undefined),17.5
3,CN(C)C(=O)CN1CCC2(CC1)CC(=O)c1ccc3ccccc3c1O2,41.1
4,CC(C1CCN(Cc2c(Cl)cncc2Cl)CC1)N1CCN(C)CC1 (centres undefined),51.3
5,O=C(c1c2c(N3CCCC3)ncnc2n2ccccc12)N1CCOCC1,36.2
6,Cc1cc(C2CCCN(C(=O)c3ccc(Cl)o3)C2)n[nH]1 (centres undefined),42.9
7,Cn1cnnc1C1CCCN(C(=O)c2cc(Cl)cc(Cl)c2)C1 (centres undefined),11.6
8,Cn1cc(CN2CCCC3(CCN(c4nncs4)C3)C2)cn1 (centres undefined),22.4
9,Cc1nc(NCc2nnc(C)n2C)c2c(CC(C)C)csc2n1,46.6
10,CCC(C)NC(=O)c1cc(S(=O)(=O)N(C)C)c(C)s1 (centres undefined),19.5
11,CN(C)c1cc(C(=O)N2CCCN(Cc3cscn3)CC2)ccn1,20.1
12,CS(=O)(=O)NC1CCCN(C(=O)COCc2ccccc2)C1 (centres undefined),-75.98
13,Cc1cc(CCC2CN(CC3(O)CCCCC3)CCO2)ncn1 (centres undefined),-3.02
14,Cc1nn(C)c2nc(N3CCC(C(O)c4ccccn4)CC3)sc12 (centres undefined),55.4
15,Cc1cc(CN2CCC(C(=O)O)(n3ccc(-c4ccco4)n3)CC2)on1,1.48
16,c1cncc(CN2CC[C@@H]3O[C@H](COCCN4CCCC4)CC[C@@H]32)c1,-51
17,COc1c(C2CCCN2Cc2cn3ccsc3n2)c(C)nn1C (centres undefined),65.6
18,CC(C)c1nc(C(=O)N2C[C@@H]3CC[C@H]2CN(C2CCOCC2)C3)cs1,44.8
19,CN(C)CCO[C@H]1CN(CC2CC2)[C@@H]2CCCO[C@H]12,25.8
20,COc1ccccc1OCCNCc1c(C(C)C)nn(C)c1N(C)C,31.3
